Assay [1] concerns the target Estrogen receptor beta (Homo sapiens) (UniProt Q92731). The assay is described as follows: qHTS assay to identify small molecule agonists of the estrogen receptor beta (ER-beta) signaling pathway (AID 1259377; active means well fitted activation curve with a large enough effect in the signal ratio in the repeat runs, not every such curve was filed as active; the % refers to the signal ratio). In outline:
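Reporter cells (HEK293T, ER-beta-UAS-bla) receive compounds or DMSO after a 6 hr pre-incubation. They then incubate 16 hr at 37C/5% CO2, and fluorescence from LiveBLAzer B/G substrate is measured after 2 hours at room temperature.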

The target is the same in assay [2]. The assay is described as follows: qHTS assay to identify small molecule antagonists of the estrogen receptor beta (ER-beta) signaling pathway (AID 1259378; active means well fitted inhibition curve with a large enough effect in the signal ratio in the repeat runs, not every such curve was filed as active; the % refers to the signal ratio; further: potency means the concentration at half of the fitted maximal effect). Summed up: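 ER-beta-UAS-bla HEK293T cells in 2% charcoal-stripped FBS medium treated with compound plus 1nM final 17-beta-estradiol for 16 hr at 37C. Beta-lactamase reporter read by FRET substrate fluorescence after 2 hours at room temperature.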
For orientation: qHTS replaces the single test concentration by a dilution series.

Assay [3] can be described thus: qHTS assay to identify small molecule agonists of the androgen receptor (AR) signaling pathway in the presence of an antagonist - cell viability counter screen (AID 1259379). Further: nearly all actives have a fitted effect of over 25% in size. Further: potency means the concentration at half of the fitted maximal effect. Summed up: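 MDA-kb2 viability measured by CellTiter-Fluor fluorescence in the same wells as the luciferase signal; nilutamide 3.0uM final; 15-point compound titration; 16 hr at 37C.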
Assay [4] is described as follows: qHTS assay to identify small molecule agonists of the estrogen receptor beta (ER-beta) signaling pathway - cell viability counter screen (AID 1259380). Further: nearly all actives have a fitted effect of over 30% in size. In outline:
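Measured: luminescence from CellTiter-Glo after 30 min at room temperature, added to wells already read for the LiveBLAzer FRET reporter (2 hr substrate); ER-beta-UAS-bla HEK293T cells had 16 hr compound treatment at 37C, 5% CO2.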

Assay [5] has as its target Estrogen receptor (Homo sapiens) (UniProt P03372). The assay is described as follows: qHTS assay to identify small molecule agonists of the estrogen receptor alpha (ER-alpha) signaling pathway in the presence of an antagonist (AID 1259383; calls by dose curve; further: top concentration of the series differs between compounds; nearly all actives have a fitted effect of over 15% in size). Summed up:
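Quantitative HTS confirmation: compounds titrated at 15 concentrations onto estrogen-deprived VM7Luc4E2 cells carrying a four-ERE luciferase construct, with ICI-182,780 present at 10.0nM final. Signal is luminescence after 22hr exposure.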

The nature of assay [6]: qHTS assay to identify small molecule agonists or antagonists of the thyroid stimulating hormone receptor (TSHR) signaling pathway - wild type cell line counter screen (AID 1259384; calls by dose curve). Summed up:
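Wild-type Hek293 cells, 800/well, 18 h at 37C, then compound with Ro20-1724 for 30 min RT. cAMP by HTRF (cAMP-d2/anti-cAMP cryptate), 1 h RT, fluorescence read. 15 concentrations, triplicates.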

For assay [7], the target named is Thyrotropin receptor (Homo sapiens) (UniProt P16473). The assay is described as follows: qHTS assay to identify small molecule antagonists of the thyroid stimulating hormone receptor (TSHR) signaling pathway (AID 1259385; calls by dose curve; further: nearly all actives have a fitted effect of over 20% in size). Summed up: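 TSHR-HEK293 cells (800/well) plated 18 h, then compounds with Ro20-1724 and TSH at 1.5 ng/mL final, 30 min at room temperature. cAMP quantified by HTRF (cAMP-d2/anti-cAMP-cryptate, 1 h); 15 concentrations in triplicate.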

Assay [8] can be described thus: qHTS assay to identify small molecule agonists of the estrogen receptor alpha (ER-alpha) signaling pathway in the presence of an antagonist - cell viability counter screen (AID 1259386).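 Further: cells exposed to compounds for 22 h at 37 °C before the viability read; nearly all actives have a fitted effect of over 30% in size.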 Further: potency means the concentration at half of the fitted maximal effect. In outline:
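The test measures whether compounds kill ER-alpha reporter cells (VM7Luc4E2) under antagonist co-treatment (ICI-182,780, 10.0nM). Fluorescence from CellTiter-Fluor is read after a 22hr exposure.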

A short description of assay [9]: qHTS assay to identify small molecule antagonists of the progesterone receptor (PR) signaling pathway - cell viability counter screen (AID 1346798). Further: series mostly up to about 92 µM; nearly all actives have a fitted effect of over 50% in size. Summed up:
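In the same plates used for the beta-lactamase readout, cell viability of compound- and R5020-treated PR-UAS-bla HEK293T cells (16 hr, 37C) was assessed by CellTiter-Glo luminescence.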

A short description of assay [10]: qHTS assay to identify small molecule antagonists of the TGF-beta/Smad signaling pathway - cell viability counter screen (AID 1346824). Further: nearly all actives have a fitted effect of over 50% in size. Summed up:
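SBE-bla HEK 293T cells, incubated overnight, then compound plus 0.25 ng/mL TGF-beta1 (stock added) for 5 hr at 37 C. Viability was read in the same wells by CellTiter-Glo luminescence after 30 min at room temperature.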

A short description of assay [11]: qHTS assay to identify small molecule agonists of the TGF-beta/Smad signaling pathway - cell viability counter screen (AID 1346829). Further: top concentration of the series differs between compounds; nearly all actives have a fitted effect of over 45% in size. In outline: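 Compound-treated SBE-bla HEK 293T cells (5 hr, 37 C) were assessed for viability with CellTiter-Glo in parallel with the reporter read.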
The nature of assay [12]: qHTS assay to identify small molecule agonists of the TGF-beta/Smad signaling pathway (AID 1346859; active means well fitted activation curve with a large enough effect in the signal ratio in the repeat runs, not every such curve was filed as active; the % refers to the signal ratio; further: series mostly up to about 77 µM). Summed up:
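Screening used HEK 293T SBE-bla cells at 4,000/well. Test agents: 5 hr, 37 C. Detection: FRET substrate, 2 hr RT, then excitation 405 nm with emissions at 460 and 530 nm.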

Assay [13] addresses Thyrotropin-releasing hormone receptor (Homo sapiens) (UniProt P34981). The assay is described as follows: qHTS assay to identify small molecule antagonists of the thyrotropin-releasing hormone receptor (TRHR) signaling pathway (AID 1346877; active means well fitted inhibition curve with a large enough effect in the repeat runs, not every such curve was filed as active; further: series mostly up to about 51 µM). Summed up:
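Overnight-plated (18 h, 37 °C) HEK293 cells expressing TRHR were dye-loaded 2 h, treated with compound, then stimulated with TRH at 1 nM final. Fluorescence intensity was captured every second for 3 min.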

Assay [14] shares this target. The assay is described as follows: qHTS assay to identify small molecule agonists of the thyrotropin-releasing hormone receptor (TRHR) signaling pathway (AID 1346891; calls by dose curve; further: series mostly up to about 58 µM). In outline:
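Readout was intracellular calcium fluorescence in TRHR-Hek293 cells. Cells were incubated 18 h, dye-loaded 2 h at 37 °C, and treated with compound in agonist mode.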

A short description of assay [15]: Human pregnane X receptor (PXR) small molecule agonists, qHTS cell viability counter screen (AID 1346977). Further: nearly all actives have a fitted effect of over 50% in size. Further: potency means the concentration at half of the fitted maximal effect. Summed up:
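In each well, the PXR reporter HepG2 line was checked for viability: CellTiter-Fluor reagent added 23hr post-dosing, fluorescence read after 1hr incubation at 37C.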

Assay [16] can be described thus: qHTS assay to identify small molecule antagonists of the estrogen receptor beta (ER-beta) signaling pathway - cell viability counter screen (AID 1259382). Further: series mostly up to about 92 µM; nearly all actives have a fitted effect of over 55% in size. In outline:
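Readout: luminescence, CellTiter-Glo, same wells as bla assay. System: ER-beta-UAS-bla GripTite HEK293T, 2% charcoal-stripped FBS. Exposure: compounds plus 1nM 17-beta-estradiol, 16 hr, 37C.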

The target of assay [17] is Progesterone receptor (Homo sapiens) (UniProt P06401). The assay is described as follows: qHTS assay to identify small molecule agonists of the progesterone receptor (PR) signaling pathway (AID 1346784; calls by dose curve; further: nearly all actives have a fitted effect of over 30% in size). Summed up: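 Reporter assay, GripTite PR-UAS-bla HEK 293T cells: 16 hr exposure to DMSO-dissolved compounds at 37C, 5% CO2, in steroid-depleted (2% charcoal-stripped FBS) medium; beta-lactamase measured by FRET fluorescence.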

Assay [18] has the same target. The assay is described as follows: qHTS assay to identify small molecule antagonists of the progesterone receptor (PR) signaling pathway (AID 1346795; active means well fitted inhibition curve with a large enough effect in the signal ratio in the repeat runs, not every such curve was filed as active; the % refers to the signal ratio; further: potency means the concentration at half of the fitted maximal effect). In outline:
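Stimulus R5020 at 1 nM final; cells HEK293T PR-UAS-bla; medium with 2% charcoal-stripped FBS; compound exposure 16 hr at 37C, 5% CO2; detection by FRET beta-lactamase substrate, 2 hr, room temperature.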

Assay [19] is described as follows: qHTS assay to identify small molecule agonists of the progesterone receptor (PR) signaling pathway - cell viability counter screen (AID 1346799; calls by dose curve; further: nearly all actives have a fitted effect of over 45% in size). In outline: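 Multiplexed viability read: CellTiter-Glo luminescence, 30 min RT, following LiveBLAzer FRET measurement on PR-UAS-bla HEK293T cells exposed to compounds 16 hr.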
Assay [20] has as its target Androgen receptor (Homo sapiens) (UniProt P10275). The assay is described as follows: qHTS assay to identify small molecule agonists of the androgen receptor (AR) signaling pathway in the presence of an antagonist (AID 1259381; calls by dose curve; further: nearly all actives have a fitted effect of over 15% in size). Summed up: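 Luminescent ONE-Glo read, 30min at room temperature, follows 16hr compound exposure (15 concentrations) of MDA-kb2 cells at 37C, 0% CO2, with nilutamide added at 3.0uM final.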

Several values for one entry are separate records, joined by “and”; a condition that tells them apart may be missing. Identical values can stand only once. Results filed as inconclusive are left out. Some compounds were tested as several samples or in several runs, with calls that do not always agree. Activity calls are given as the source filed them. Unless noted, the call rests on the fitted dose curve; in most records, active means well fitted curve in the direction sought with a large enough effect in the repeat runs; inconclusive means weak or mixed curves; inactive means no such curve, though single readings can be large; an effect the other way counts as inactive or inconclusive.

This passage reports Potency and outcome results from PubChem BioAssay (Tox21).

Thyrotropin-releasing hormone receptor (Homo sapiens), sequence (P34981 whole entry, looked up): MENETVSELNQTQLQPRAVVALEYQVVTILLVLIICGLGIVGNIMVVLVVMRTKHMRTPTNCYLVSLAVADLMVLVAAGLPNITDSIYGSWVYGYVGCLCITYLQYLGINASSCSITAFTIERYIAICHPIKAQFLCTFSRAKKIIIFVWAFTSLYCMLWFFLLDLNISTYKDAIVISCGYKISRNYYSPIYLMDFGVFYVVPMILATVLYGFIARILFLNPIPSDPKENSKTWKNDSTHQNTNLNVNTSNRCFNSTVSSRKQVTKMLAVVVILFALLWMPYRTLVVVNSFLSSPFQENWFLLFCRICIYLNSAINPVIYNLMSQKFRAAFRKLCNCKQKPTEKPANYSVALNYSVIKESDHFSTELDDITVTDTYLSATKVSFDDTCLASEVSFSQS
Progesterone receptor (Homo sapiens), sequence (P06401 whole entry, looked up): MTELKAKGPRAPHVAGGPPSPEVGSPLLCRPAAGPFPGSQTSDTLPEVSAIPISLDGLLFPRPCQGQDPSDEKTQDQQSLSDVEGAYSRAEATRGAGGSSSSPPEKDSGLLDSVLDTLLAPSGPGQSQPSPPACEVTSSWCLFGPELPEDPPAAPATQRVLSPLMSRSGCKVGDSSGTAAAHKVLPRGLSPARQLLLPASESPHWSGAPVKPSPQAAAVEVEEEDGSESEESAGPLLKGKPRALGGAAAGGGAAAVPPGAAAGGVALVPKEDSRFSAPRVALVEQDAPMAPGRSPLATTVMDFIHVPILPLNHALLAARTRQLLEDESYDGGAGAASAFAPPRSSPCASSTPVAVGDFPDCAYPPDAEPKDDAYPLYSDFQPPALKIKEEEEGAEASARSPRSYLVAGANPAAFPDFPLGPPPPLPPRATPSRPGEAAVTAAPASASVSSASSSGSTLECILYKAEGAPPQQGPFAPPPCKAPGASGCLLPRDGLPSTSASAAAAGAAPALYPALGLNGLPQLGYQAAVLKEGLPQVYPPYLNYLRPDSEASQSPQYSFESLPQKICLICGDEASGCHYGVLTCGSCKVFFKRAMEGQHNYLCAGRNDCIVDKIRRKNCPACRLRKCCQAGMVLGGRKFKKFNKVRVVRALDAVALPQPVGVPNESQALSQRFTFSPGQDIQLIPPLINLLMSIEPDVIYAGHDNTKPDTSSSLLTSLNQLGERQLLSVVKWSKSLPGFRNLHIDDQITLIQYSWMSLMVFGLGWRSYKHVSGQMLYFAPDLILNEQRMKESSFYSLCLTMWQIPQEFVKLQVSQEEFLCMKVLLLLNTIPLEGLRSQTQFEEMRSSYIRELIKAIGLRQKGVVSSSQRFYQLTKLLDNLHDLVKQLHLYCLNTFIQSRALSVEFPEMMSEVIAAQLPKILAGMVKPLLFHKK
Estrogen receptor beta (Homo sapiens), sequence (Q92731 whole entry, looked up): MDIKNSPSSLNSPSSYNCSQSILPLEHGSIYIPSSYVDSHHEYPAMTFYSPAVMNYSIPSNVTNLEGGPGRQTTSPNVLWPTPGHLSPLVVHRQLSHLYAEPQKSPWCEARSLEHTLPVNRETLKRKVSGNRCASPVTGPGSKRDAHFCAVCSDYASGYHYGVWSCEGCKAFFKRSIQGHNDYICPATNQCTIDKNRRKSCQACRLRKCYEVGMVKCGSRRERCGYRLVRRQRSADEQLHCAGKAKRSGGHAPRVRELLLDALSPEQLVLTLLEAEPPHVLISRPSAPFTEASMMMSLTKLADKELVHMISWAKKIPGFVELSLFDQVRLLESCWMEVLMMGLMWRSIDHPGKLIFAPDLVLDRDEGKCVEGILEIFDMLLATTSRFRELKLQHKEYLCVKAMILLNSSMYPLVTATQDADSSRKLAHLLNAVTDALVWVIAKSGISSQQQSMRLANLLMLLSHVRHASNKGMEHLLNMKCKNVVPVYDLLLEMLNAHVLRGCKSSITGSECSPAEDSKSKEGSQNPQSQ
Estrogen receptor (Homo sapiens), sequence (P03372 whole entry, looked up): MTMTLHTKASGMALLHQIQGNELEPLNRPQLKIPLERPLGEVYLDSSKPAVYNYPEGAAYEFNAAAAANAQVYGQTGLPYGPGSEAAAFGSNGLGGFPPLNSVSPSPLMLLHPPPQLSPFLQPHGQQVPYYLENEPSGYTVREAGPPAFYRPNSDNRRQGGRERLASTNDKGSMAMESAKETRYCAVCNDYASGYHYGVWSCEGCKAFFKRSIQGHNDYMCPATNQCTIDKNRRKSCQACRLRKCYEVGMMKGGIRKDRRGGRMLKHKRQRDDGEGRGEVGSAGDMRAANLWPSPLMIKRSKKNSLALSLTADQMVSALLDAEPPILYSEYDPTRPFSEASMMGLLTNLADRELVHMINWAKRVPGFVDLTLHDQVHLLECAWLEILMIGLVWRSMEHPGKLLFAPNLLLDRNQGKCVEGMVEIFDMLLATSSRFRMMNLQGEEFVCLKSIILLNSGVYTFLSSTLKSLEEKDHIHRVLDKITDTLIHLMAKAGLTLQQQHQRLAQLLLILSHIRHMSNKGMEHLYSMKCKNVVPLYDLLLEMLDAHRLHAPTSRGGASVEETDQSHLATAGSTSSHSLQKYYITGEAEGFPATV
Thyrotropin receptor (Homo sapiens), sequence (P16473 whole entry, looked up): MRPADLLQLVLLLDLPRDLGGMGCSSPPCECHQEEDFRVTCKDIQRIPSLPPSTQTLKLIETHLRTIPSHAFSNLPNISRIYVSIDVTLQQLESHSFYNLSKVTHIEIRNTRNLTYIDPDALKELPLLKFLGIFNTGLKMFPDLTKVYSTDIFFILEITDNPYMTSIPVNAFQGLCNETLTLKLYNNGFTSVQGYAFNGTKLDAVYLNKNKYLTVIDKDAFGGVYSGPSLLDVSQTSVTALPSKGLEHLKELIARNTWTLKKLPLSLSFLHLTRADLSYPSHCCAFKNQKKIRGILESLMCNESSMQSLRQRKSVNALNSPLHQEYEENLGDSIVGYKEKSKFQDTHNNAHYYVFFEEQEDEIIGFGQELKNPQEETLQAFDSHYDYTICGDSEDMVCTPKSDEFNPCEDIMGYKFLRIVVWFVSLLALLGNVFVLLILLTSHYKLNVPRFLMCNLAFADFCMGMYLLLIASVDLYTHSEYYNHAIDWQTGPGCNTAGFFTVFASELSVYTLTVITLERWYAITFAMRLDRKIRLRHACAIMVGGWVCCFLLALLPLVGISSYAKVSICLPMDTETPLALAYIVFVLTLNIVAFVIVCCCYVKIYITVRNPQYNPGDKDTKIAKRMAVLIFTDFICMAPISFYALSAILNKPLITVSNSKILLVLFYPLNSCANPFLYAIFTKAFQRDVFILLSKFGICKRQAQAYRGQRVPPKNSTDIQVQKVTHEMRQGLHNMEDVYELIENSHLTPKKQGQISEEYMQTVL
Androgen receptor (Homo sapiens), sequence (P10275 whole entry, looked up): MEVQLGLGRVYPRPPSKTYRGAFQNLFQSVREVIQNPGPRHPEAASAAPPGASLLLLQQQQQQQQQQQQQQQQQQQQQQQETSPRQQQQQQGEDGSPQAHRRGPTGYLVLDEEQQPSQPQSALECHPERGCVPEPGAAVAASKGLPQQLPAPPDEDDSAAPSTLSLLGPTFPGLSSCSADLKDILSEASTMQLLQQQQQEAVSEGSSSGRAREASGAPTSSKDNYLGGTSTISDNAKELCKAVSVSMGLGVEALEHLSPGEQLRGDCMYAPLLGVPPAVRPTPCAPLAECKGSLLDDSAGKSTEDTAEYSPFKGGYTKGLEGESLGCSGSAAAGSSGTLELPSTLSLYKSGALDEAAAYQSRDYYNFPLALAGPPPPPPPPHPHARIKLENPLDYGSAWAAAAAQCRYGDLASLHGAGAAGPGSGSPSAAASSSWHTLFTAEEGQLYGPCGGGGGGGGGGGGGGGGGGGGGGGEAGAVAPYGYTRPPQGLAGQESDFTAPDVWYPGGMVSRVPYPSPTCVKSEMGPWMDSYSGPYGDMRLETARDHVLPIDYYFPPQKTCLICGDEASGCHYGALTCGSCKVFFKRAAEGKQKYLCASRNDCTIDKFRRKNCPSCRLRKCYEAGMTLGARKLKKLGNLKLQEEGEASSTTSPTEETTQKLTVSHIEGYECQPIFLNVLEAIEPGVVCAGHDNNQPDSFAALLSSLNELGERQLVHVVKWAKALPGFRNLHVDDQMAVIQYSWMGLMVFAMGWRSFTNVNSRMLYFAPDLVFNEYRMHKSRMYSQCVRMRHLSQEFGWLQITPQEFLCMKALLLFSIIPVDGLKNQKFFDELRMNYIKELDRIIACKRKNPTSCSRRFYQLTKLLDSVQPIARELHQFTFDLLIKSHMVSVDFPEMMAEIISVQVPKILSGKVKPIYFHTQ

For the compound `CCCCC(CC)COC(=O)Cl` (configuration not stated), the Potency entry in assay [1], in assay [2], in assay [3], in assay [4], in assay [5] and in assay [8] was “inactive” each time. Moreover, the Potency result in assay [9], in assay [10], in assay [11], in assay [13], in assay [14] and in assay [15] was “inactive” throughout. In addition, the outcome in assay [6], in assay [7] and in assay [12] was inactive.

Turning to `O=C1C=CC(=O)C=C1`, the Potency result in [1], in assay [2], in [3], in [4], in assay [16] and in assay [8] was “inactive” in each case. Moreover, the Potency entry in assay [17], in assay [18], in assay [9], in assay [19], in assay [10] and in [11] was “inactive” each time. Also, the Potency entry in assay [13], in assay [14] and in assay [15] was “inactive” in each case. The result in assay [6], in [7] and in assay [12] was inactive.

For `O=[N+]([O-])c1ccc(O)c([N+](=O)[O-])c1`, the Potency entry in assay [1], in [2], in [4], in assay [20], in assay [5] and in assay [17] was “inactive” each time. Besides, the Potency entry in [18], in [11], in assay [13] and in assay [14] was “inactive” in each case. The result in [6] and in assay [7] was inactive. In addition, the Potency is 30.8 µM (active) and 27.3 µM (active) in [8]; 24.4 µM (active) and 54.5 µM (active) in assay [15].

As for `N#CC(Br)Br`, the Potency entry in assay [1], in assay [2], in assay [3], in [4], in assay [16] and in assay [5] was “inactive” throughout. For the same compound, the Potency result in [8], in assay [17], in assay [18], in assay [9], in [19] and in [10] was “inactive” throughout. The Potency result in assay [11], in assay [13], in [14] and in assay [15] was “inactive” throughout. The compound was classed as inactive in assay [6], in [7] and in [12].

As to `Oc1cc(Cl)c(Cl)cc1Cl`, the Potency entry in assay [1], in [2], in assay [3], in assay [4], in assay [16] and in [17] was “inactive” each time. Also, the Potency result in assay [9], in assay [10], in [11], in [13], in assay [14] and in assay [15] was “inactive” each time. The call in [6], in assay [7] and in assay [12] was inactive. In addition, the Potency in assay [18] is 60.6 µM (active) and inactive and 54.5 µM (active).

`c1nc[nH]n1`: the Potency result in assay [1], in [2], in assay [3], in assay [4], in assay [5] and in [17] was “inactive” throughout. Moreover, the Potency result in [18], in assay [9], in [11] and in assay [15] was “inactive” each time. For the same compound, the compound was called inactive in [6], in [7] and in assay [12].

Take `Nc1ccc(-c2ccc(N)c(N)c2)cc1N`: the Potency result in assay [1], in assay [3], in assay [17], in assay [9], in assay [10] and in assay [11] was “inactive” in each case. In addition, the Potency result in assay [15] was “inactive”. The Potency in assay [2] was 48.4 µM (active); in assay [8], 54.3 µM (active); in assay [18], 48.4 µM (active) and 24.3 µM (active). Also, in assay [6], the outcome was inactive.

Turning to `CCC(C)c1cc([N+](=O)[O-])cc([N+](=O)[O-])c1O` (configuration not stated), the Potency entry in assay [1], in [2], in [4], in assay [16], in assay [5] and in assay [17] was “inactive” in each case. Also, the Potency result in [18], in assay [9], in assay [19] and in assay [11] was “inactive” each time. The Potency entry in [3] is “inactive and 21.7 µM (active)”; in assay [15], “inactive and 8.63 µM (active)”. For the same compound, the compound was called inactive in [6] and in assay [7].

Consider `CC(C)(C)c1ccccc1O`, for which the Potency entry in [1], in [2], in [3], in [4], in assay [17] and in [18] was “inactive” in each case. Besides, the Potency entry in assay [9], in assay [19], in assay [11], in assay [13], in [14] and in assay [15] was “inactive” in each case.
